Measured values: PubChem BioAssay (NCI)
About 79,000 compounds went through this panel and 15% of them were active in at least one assay; those are over-represented in the sample as a whole. Unmarked numbers belong to inactive results. Calls of active or inactive are those of the source. No stated cut-off is given here; in the data, active means growth inhibition above about 70%; inactive means the rest.

Tests used:
[1] = NCI Yeast Anticancer Drug Screen. Data for the rad50 strain (AID 155);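 further: 0% = growth of vehicle-only cultures of the same strain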; settings: S. cerevisiae rad50 strain growth inhibition; at 50.0 µM; stronger effect = higher value
In short: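 Cells are treated with compound, grown, and their growth is then scored against vehicle-only cultures of the same repair-deficient yeast strain.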

[2] = NCI Yeast Anticancer Drug Screen. Data for the mec2-1 strain (AID 157); settings: S. cerevisiae mec2-1 strain, at 50.0 µM, stronger effect = higher value
In short: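 Vehicle-treated cultures served as reference for growth inhibition of compound-exposed mec2-1 yeast.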

[3] = NCI Yeast Anticancer Drug Screen. Data for the sgs1 mgt1 strain (AID 161);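 further: 0% = growth of cultures given vehicle only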; settings: S. cerevisiae sgs1 mgt1 strain, at 50.0 µM, stronger effect = higher value
In short: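 Genetically altered yeast, compound exposure, growth inhibition relative to vehicle.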

[4] = NCI Yeast Anticancer Drug Screen. Data for the cln2 rad14 strain (AID 165);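 further: 0% = growth equal to vehicle treated cultures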; settings: S. cerevisiae cln2 rad14 strain, at 50.0 µM, stronger effect = higher value
In short: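 Each compound was tested on cln2 rad14 yeast. Inhibition of growth was calculated against vehicle-exposed controls.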

[5] = NCI Yeast Anticancer Drug Screen. Data for the bub3 strain (AID 167); settings: S. cerevisiae bub3 mutant strain, at 50.0 µM, stronger effect = higher value
In short: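 Part of a panel of yeast mutants defective in DNA damage repair or cell cycle regulation. Each strain is grown with compound, and inhibition is calculated relative to solvent-treated cultures.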

[6] = NCI Yeast Anticancer Drug Screen. Data for the mlh1 rad18 strain (AID 175); settings: S. cerevisiae mlh1 rad18 strain growth inhibition; at 50.0 µM; stronger effect = higher value
In short: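 Vehicle-treated cultures served as the reference for growth inhibition in a yeast strain carrying DNA damage repair alterations exposed to each compound.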

## CCOC(=O)C1=C(NC(=O)C(c2ccccc2)c2ccccc2)OCC1
[1]
  growth inhibition: 4.7%
[2]
  growth inhibition: 4.75%
[3]
  growth inhibition: 5.05%
[4]
  growth inhibition: -48.5%
[5]
  growth inhibition: -13.3%
[6]
  growth inhibition: 7.85%

## CC(=O)CC(=O)NCCCN1CCCCCC1
[1]
  growth inhibition: -1.1%
[2]
  growth inhibition: -20.1%
[3]
  growth inhibition: -9.45%
[4]
  growth inhibition: -1.05%
[5]
  growth inhibition: -11.2%
[6]
  growth inhibition: -4.35%

## CCOC(=O)c1ccc(N(N=O)C(C)C)cc1
[1]
  growth inhibition: 5.3%
[2]
  growth inhibition: 5.15%
[3]
  growth inhibition: 9.6%
[4]
  growth inhibition: -16%
[5]
  growth inhibition: 1.25%
[6]
  growth inhibition: 5.15%

## Cc1cccc(C(=O)OCc2ccccc2CN2CCCCC2)c1
[1]
  growth inhibition: -5.15%
[2]
  growth inhibition: -9.75%
[3]
  growth inhibition: -12.9%
[4]
  growth inhibition: -21.6%
[5]
  growth inhibition: 2.85%
[6]
  growth inhibition: -3.6%

## C(=NCCSSCCN=Cc1ccccc1)c1ccccc1
[1]
  growth inhibition: 12.1%
[2]
  growth inhibition: 10.3%
[3]
  growth inhibition: 18.6%
[4]
  growth inhibition: 10.1%
[5]
  growth inhibition: -12.1%
[6]
  growth inhibition: 21.6%

## CCCCCCC1NC(CCCCCC)N2C(CCCCCC)N12 (stereo not given)
[1]
  growth inhibition: 28.9%
[2]
  growth inhibition: 16.8%
[3]
  growth inhibition: -2.15%
[4]
  growth inhibition: 0%
[5]
  growth inhibition: 21.6%
[6]
  growth inhibition: -2.7%

## COc1cc2c(c(OC)c1OC)-c1ccc(OC)c(=O)cc1C(NC(=O)c1ccc(N=[N+]=[N-])cc1)CC2 (stereo not given)
[1]
  growth inhibition: 51.4%
[2]
  growth inhibition: 74.8% (active)
[3]
  growth inhibition: 8.5%
[4]
  growth inhibition: -4.7%
[5]
  growth inhibition: -4.6%
[6]
  growth inhibition: 87.3% (active)

## O=C(NCCNCCNC(=O)C(F)(F)F)C(F)(F)F
[1]
  growth inhibition: -9.75%
[2]
  growth inhibition: -16.9%
[3]
  growth inhibition: -4.4%
[4]
  growth inhibition: 12.8%
[5]
  growth inhibition: -1.5%
[6]
  growth inhibition: -41.6%

## C/C(N=NC(=S)N1CCCCC1C)=C1\C=CC=CN1O (stereo not given)
[1]
  growth inhibition: 49.2%
[2]
  growth inhibition: 4.25%
[3]
  growth inhibition: 54.7%
[4]
  growth inhibition: 89.4% (active)
[5]
  growth inhibition: 20.1%
[6]
  growth inhibition: 20.6%

## C/C(N=NC(=S)N1CC(C)OC(C)C1)=C1\C=CC=CN1O (stereo not given)
[1]
  growth inhibition: -7.3%
[2]
  growth inhibition: -2.15%
[3]
  growth inhibition: 11.8%
[4]
  growth inhibition: 12.3%
[5]
  growth inhibition: 13.8%
[6]
  growth inhibition: 8.85%

## Cc1cc(=O)n(Cc2ccco2)c(=S)[nH]1
[1]
  growth inhibition: 25.1%
[2]
  growth inhibition: -25.4%
[3]
  growth inhibition: 14.6%
[4]
  growth inhibition: 0.75%
[5]
  growth inhibition: -0.9%
[6]
  growth inhibition: -9%

## Cc1csc2nc3[nH]ncc3c(=O)n12
[1]
  growth inhibition: -21.6%
[2]
  growth inhibition: -59%
[3]
  growth inhibition: -15.1%
[4]
  growth inhibition: -9.85%
[5]
  growth inhibition: -5.65%
[6]
  growth inhibition: -14.9%

## CC(C)C1OCC(CO)([N+](=O)[O-])CO1 (stereo not given)
[1]
  growth inhibition: -45%
[2]
  growth inhibition: -18.4%
[3]
  growth inhibition: -21.8%
[4]
  growth inhibition: -54.5%
[5]
  growth inhibition: 1.35%
[6]
  growth inhibition: -6.15%

## CC1(C)S[C@@H]2[C@H](NC(=O)/C=C/c3ccccc3)C(=O)N2[C@H]1C(=O)O
[1]
  growth inhibition: 15.3%
[2]
  growth inhibition: 9.5%
[3]
  growth inhibition: 9.2%
[4]
  growth inhibition: 0.6%
[5]
  growth inhibition: 25.6%
[6]
  growth inhibition: -5.5%

## COC(=O)C1[C@@H](C(=O)OC)C12C=Cc1ccccc1C=C2 (stereo not given in full)
[1]
  growth inhibition: -33.2%
[2]
  growth inhibition: -47%
[3]
  growth inhibition: -50.2%
[4]
  growth inhibition: 1.05%
[5]
  growth inhibition: -28.6%
[6]
  growth inhibition: -25.4%

## COc1cccc(NC(=O)C(=O)C(C(C)=O)c2nc3ccc(Cl)cc3[nH]c2=O)c1 (stereo not given)
[1]
  growth inhibition: -16.3%
[2]
  growth inhibition: 3.7%
[3]
  growth inhibition: -19.2%
[4]
  growth inhibition: 15.4%
[5]
  growth inhibition: 2.25%
[6]
  growth inhibition: -5.4%

## COc1cc(O)c2c(c1)C(=O)C1=C(C2=O)C(O)C[C@@](C)(O)C1 (stereo not given in full)
[1]
  growth inhibition: 89.2% (active)
[2]
  growth inhibition: 90.2% (active)
[3]
  growth inhibition: 92% (active)
[4]
  growth inhibition: 75.5% (active)
[5]
  growth inhibition: 91.2% (active)
[6]
  growth inhibition: 90% (active)

## Cc1cccc(-c2nnc3s/c(=C\c4ccc(N(C)C)cc4)c(=O)n23)c1
[1]
  growth inhibition: -3.05%
[2]
  growth inhibition: 8.15%
[3]
  growth inhibition: 13.4%
[4]
  growth inhibition: 13.8%
[5]
  growth inhibition: 13.5%
[6]
  growth inhibition: 16.4%

## O=C(C(=O)c1cc(-c2ccccc2)nc2ccc3ccccc3c12)c1ccccc1
[1]
  growth inhibition: -24.3%
[2]
  growth inhibition: -5.65%
[3]
  growth inhibition: -1.05%
[4]
  growth inhibition: 13.9%
[5]
  growth inhibition: 30.1%
[6]
  growth inhibition: 14.3%

## CCOC(CN/C(=C/c1ccc2ccccc2[n+]1C)SC)OCC
[1]
  growth inhibition: -10.8%
[2]
  growth inhibition: 9.15%
[3]
  growth inhibition: -8.4%
[4]
  growth inhibition: -12.1%
[5]
  growth inhibition: -32.8%
[6]
  growth inhibition: -8.2%

## c1ccc2c3c([nH]c2c1)CCCCCC3
[1]
  growth inhibition: 19.2%
[2]
  growth inhibition: 14.6%
[3]
  growth inhibition: 15.1%
[4]
  growth inhibition: 13.2%
[5]
  growth inhibition: 21.8%
[6]
  growth inhibition: 15.9%

## COc1ccc(C(C#N)C(=O)C(=O)Nc2ccc(C)cc2C)cc1OC (stereo not given)
[1]
  growth inhibition: -30.6%
[2]
  growth inhibition: 19.6%
[3]
  growth inhibition: 42%
[4]
  growth inhibition: -22.9%
[5]
  growth inhibition: 48.2%
[6]
  growth inhibition: 28.8%

## Nc1cccc(/C=C/c2ccc([N+](=O)[O-])cc2)c1
[1]
  growth inhibition: -2.3%
[2]
  growth inhibition: 24.6%
[3]
  growth inhibition: 54.7%
[4]
  growth inhibition: -12.4%
[5]
  growth inhibition: 30%
[6]
  growth inhibition: 39.5%

## CCOCCN(CCOCC)c1ncnc2[nH]ncc12
[1]
  growth inhibition: 9.15%
[2]
  growth inhibition: 5.15%
[3]
  growth inhibition: 9.95%
[4]
  growth inhibition: -25.2%
[5]
  growth inhibition: 21.6%
[6]
  growth inhibition: 10.6%

## CC(=O)NC1=NC(=O)/C(=C/c2ccc(/C=C3/C(=O)N=C(NC(C)=O)N3C)cc2)N1C
[1]
  growth inhibition: -20.6%
[2]
  growth inhibition: 11%
[3]
  growth inhibition: 14.4%
[4]
  growth inhibition: 35.6%
[5]
  growth inhibition: -9.05%
[6]
  growth inhibition: -27.2%

## Cc1ccccc1C(=O)OCC(=O)c1ccc(-c2ccccc2)cc1
[1]
  growth inhibition: -17.6%
[2]
  growth inhibition: -9.4%
[3]
  growth inhibition: -1.35%
[4]
  growth inhibition: -37.5%
[5]
  growth inhibition: 14%
[6]
  growth inhibition: -20.7%

## CCCC(CCc1ccccc1)C(N)=O (stereo not given)
[1]
  growth inhibition: 1.4%
[2]
  growth inhibition: -5.7%
[3]
  growth inhibition: 9.15%
[4]
  growth inhibition: -7.35%
[5]
  growth inhibition: 10.8%
[6]
  growth inhibition: -1.9%

## CCOC(=O)C1Cc2c(n(C3CCCCC3)c(=O)n(C)c2=O)OC1c1ccccc1 (stereo not given)
[1]
  growth inhibition: 14.4%
[2]
  growth inhibition: -5.15%
[3]
  growth inhibition: -7%
[4]
  growth inhibition: 16.1%
[5]
  growth inhibition: 2.55%
[6]
  growth inhibition: -8.05%

## Cc1cc(C)nc(NS(=O)(=O)c2ccc(NC(=O)C(Cl)(Cl)Cl)cc2)n1
[1]
  growth inhibition: -34%
[2]
  growth inhibition: -24.6%
[3]
  growth inhibition: -35.4%
[4]
  growth inhibition: -13%
[5]
  growth inhibition: -42%
[6]
  growth inhibition: -39.8%

## CN(C)C(=O)c1ccc[n+](CC(=O)NCc2ccccc2)c1
[1]
  growth inhibition: 5.45%
[2]
  growth inhibition: -7.35%
[3]
  growth inhibition: -3.4%
[4]
  growth inhibition: 18.8%
[5]
  growth inhibition: 2.25%
[6]
  growth inhibition: 13.5%

## O=C1Nc2c(Cl)cc(Cl)cc2C1=O
[1]
  growth inhibition: 7.9%
[2]
  growth inhibition: 45.1%
[3]
  growth inhibition: 37.7%
[4]
  growth inhibition: -2.75%
[5]
  growth inhibition: 38%
[6]
  growth inhibition: 91.8% (active)

## Cc1ccccc1NC(=O)NNc1ccccc1
[1]
  growth inhibition: 17%
[2]
  growth inhibition: -0.65%
[3]
  growth inhibition: 7.35%
[4]
  growth inhibition: 10.7%
[5]
  growth inhibition: -2.9%
[6]
  growth inhibition: 3.85%

## Cc1ccc(S(=O)(=O)C2c3nc4ccccc4cc3-c3nc4ccccc4nc32)cc1 (stereo not given)
[1]
  growth inhibition: -10.8%
[2]
  growth inhibition: -13.2%
[3]
  growth inhibition: -17.8%
[4]
  growth inhibition: -81.8%
[5]
  growth inhibition: 7.95%
[6]
  growth inhibition: -14.9%

## O=c1cc(-c2ccccc2)[nH]c2ncccc12
[1]
  growth inhibition: -37.5%
[2]
  growth inhibition: -48.6%
[3]
  growth inhibition: -37.1%
[4]
  growth inhibition: -9.4%
[5]
  growth inhibition: -19.8%
[6]
  growth inhibition: -65.8%

## C=CCSc1nc2ccc(NCn3c(=S)sc4cc([N+](=O)[O-])ccc43)cc2s1
[1]
  growth inhibition: 12.6%
[2]
  growth inhibition: 14.4%
[3]
  growth inhibition: 30.9%
[4]
  growth inhibition: 14%
[5]
  growth inhibition: 3.4%
[6]
  growth inhibition: 31.9%

## COc1ccc2nc(C3CCCCC3C(=O)O)cc(C)c2c1 (stereo not given)
[1]
  growth inhibition: -9.2%
[2]
  growth inhibition: -5.35%
[3]
  growth inhibition: -5.8%
[4]
  growth inhibition: -27.1%
[5]
  growth inhibition: -4.3%
[6]
  growth inhibition: -1.45%

## COc1ccc2ccc3[nH]c4c(C)cnc(NCCCN(C)C)c4c3c2c1
[1]
  growth inhibition: 34.8%
[2]
  growth inhibition: 43.2%
[3]
  growth inhibition: 55.9%
[4]
  growth inhibition: 18.9%
[5]
  growth inhibition: 45.9%
[6]
  growth inhibition: 29.1%

## COc1cc(OC)c2nc(C)c3c(c2c1)SCC3
[1]
  growth inhibition: -0.5%
[2]
  growth inhibition: -23.1%
[3]
  growth inhibition: 5.25%
[4]
  growth inhibition: 7.4%
[5]
  growth inhibition: 28.6%
[6]
  growth inhibition: 20%

## Cc1nc2[nH]ncn2c(=O)c1CCCl
[1]
  growth inhibition: 20.9%
[2]
  growth inhibition: -31.9%
[3]
  growth inhibition: -11.9%
[4]
  growth inhibition: -7.55%
[5]
  growth inhibition: 8.1%
[6]
  growth inhibition: 9.4%

## O=[N+]([O-])c1ccc(-c2noc(-c3ccccc3)c2C2=NCCN2)cc1
[1]
  growth inhibition: -9.85%
[2]
  growth inhibition: -6%
[3]
  growth inhibition: 5.25%
[4]
  growth inhibition: 4.75%
[5]
  growth inhibition: 7.8%
[6]
  growth inhibition: 7.6%
